According to PubChem BioAssay AID463116 (University of Pittsburgh Molecular Library Screening Center, 2010):
The campaign covered roughly 1,000 compounds. About 710 (71%) were called active. Another 7% or so got no clear call; they are omitted.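 Rule for the calls: active = inhibition of receptor movement into the nucleus at or above a set limit in both runs, with normal cell brightness and cell count; inconclusive = limit reached in only one run, brightness and count normal; inactive = the rest.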 So high a share suggests a set chosen from earlier hits. A selection follows.

test: blockers of dexamethasone-driven GR-EGFP nuclear import – imaging, high-content imaging, GR-EGFP cells, confirmation (AID 463116); conditions: 3617.4 GR-EGFP nuclear translocation imaging, dexamethasone-induced, at 20 µM; inhibition: stronger effect = higher value; z-score: measured here: cell count per field;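 for inhibition: dexamethasone at 1 µM final in well for 30 min; nuclear minus cytoplasmic GR-EGFP mean intensity difference in channel 2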

| Structure (SMILES) | inhibition | z-score |
| --- | --- | --- |
| O=C1NC(=O)N(c2ccccc2)C(=O)/C1=C/c1ccc([N+](=O)[O-])s1 | 81.8% (active) | 0.0604 |
| COc1cccc(N2C(=O)NC(=O)/C(=C\c3ccc([N+](=O)[O-])s3)C2=O)c1 | 81.3% (active) | 0.0253 |
